NTR1 agonist: NTR1 (human) agonism | 330,000 compounds, 0.17% hits | AID 493036 | NTR1-U2OS beta-arrestin-GFP spot imaging, agonist mode | activation, % at 20 µM | P30989;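 active = activation at or above 40% of the spot to cytoplasm intensity ratio, with at least 20 cells analyzed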;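 also: 0% = DMSO without peptide and 100% = 100 nM NTR1 peptide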
Target sequence (P30989 whole entry, looked up): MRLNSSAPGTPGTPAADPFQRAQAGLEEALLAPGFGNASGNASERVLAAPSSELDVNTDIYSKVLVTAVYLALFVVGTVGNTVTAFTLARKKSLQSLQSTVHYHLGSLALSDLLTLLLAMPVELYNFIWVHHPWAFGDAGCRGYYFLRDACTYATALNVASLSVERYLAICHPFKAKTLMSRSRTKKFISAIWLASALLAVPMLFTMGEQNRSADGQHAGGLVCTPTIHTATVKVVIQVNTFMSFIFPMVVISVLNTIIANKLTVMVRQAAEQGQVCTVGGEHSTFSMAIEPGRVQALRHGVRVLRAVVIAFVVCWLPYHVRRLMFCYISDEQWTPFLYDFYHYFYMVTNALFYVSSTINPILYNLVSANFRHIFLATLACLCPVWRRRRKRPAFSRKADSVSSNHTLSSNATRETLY
CRFR2-BP ag: CRF-BP/CRF-R2 complex agonism | AID 588473 | HEK293 CRF-R2/CRF-BP, calcium dye fluorescence (FLIPR); percent of saturating CRF peptide response | activation, % at 13.2 µM | 350,000 compounds, 0.46% hits;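 active = activation of at least 50%, plus an integration ratio under a set limit after plate pattern correction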;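 also: plate controls were neutral control wells without compound for no effect and CRF at EC100 for full effect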
V-ATPase pHluor: alters yeast V-ATPase proton transport; S. cerevisiae, pHLuorin cytosolic pH fluorescence; response, % at 10 µM; 350,000 compounds, 0.37% hits; AID 504577; in the data active = response mostly above about 7.3%, no sharp cut-off; inactive = mostly below about 5.4%; also: actives read high
CRFBP-R2 block: CRF-BP/CRF-R2 complex antagonism | 350,000 compounds, 0.59% hits | inhibition, % at 11.8 µM | HEK293 CRF-R2/CRF-BP, CRF-induced calcium fluorescence;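 active = inhibition of the ligand-induced calcium signal above about 50% at the single tested concentration, limit read from the data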
VATPase regulator: modulates yeast V-ATPase proton transport; shares compounds with V-ATPase pHluor; S. cerevisiae pHLuorin cytosolic pH; response, % at 10 µM; 980 compounds, 2% hits; AID 602197; in the data active = response above about 24%;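 also: plate controls were vehicle wells for no effect and positive control wells for full effect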
The depositor's hits bear a star; x = not tested or not shown. Rows were chosen to be rich in hits. Some 1.5% of all compounds tested hit in one or more screens of this group.

SMILES | NTR1 agonist | CRFR2-BP ag | V-ATPase pHluor | CRFBP-R2 block | VATPase regulator
Cc1cc(C)c(OCCOCCN2CCNCC2)c(C)c1 | -5 | 11 | 16* | 21 | 0
COc1ccc(-c2cc(C3CCNCC3)[nH]n2)cc1 | 0 | -1 | 6 | 6 | x
COc1ccc(NC(=O)c2ccccc2NC(=O)c2ccco2)c(OC)c1 | 1 | -2 | 0 | -7 | x
CCNc1nnc(CCn2nc(C)c(Br)c2C)s1 | 2 | 4 | 18* | -17 | 1
Cc1cccc(C)c1NC(=O)CNC(=O)c1ccncc1 | 0 | 1 | 8.3* | 0 | -2
Cc1noc(C)c1C(=O)NC1=NCCS1 | -2 | 1 | 2 | -2 | x
COc1ccc(CNC(=O)CNC(=O)c2c(C)nn(C)c2Cl)cc1 | 1 | 1 | 3 | -4 | x
CC[n+]1ccccc1/C=C1\Sc2ccc(C)cc2N1C | 0 | 13 | -3 | -7 | x
O=C(COc1ccc2ccc(=O)oc2c1)Nc1cccc(S(=O)(=O)N2CCCCC2)c1 | 3 | 2 | 1 | -14 | x
O=C(N/N=C/c1sc2ccccc2c1O)c1ccccc1 | -1 | 15 | 4 | -18 | x
O=S(=O)(Nc1ccccc1)c1cccc2nsnc12 | 0 | 1 | 2 | 8 | x
CCOC(=O)C1CCN(C(=O)CN(c2cccc(C(F)(F)F)c2)S(C)(=O)=O)CC1 | 0 | -3 | 12* | 22 | 1
Cc1cccc2nc(-c3cccnc3)c(NCCC(C)C)n12 | 4 | -2 | 12* | -39 | -1
CC1=NN(c2nc(N)nc(/C(C#N)=C/c3ccc([N+](=O)[O-])o3)n2)C(C)(C)C1 | x | 38 | 48* | -78 | 0
O=C(NC1CCCCCC1)c1c(O)nc2sccn2c1=O | 2 | -1 | 6 | 10 | x
COc1cc2c(=O)c(-c3ccc(O)cc3)coc2cc1OC1OC(CO)C(O)C(O)C1O (stereo unspecified) | 1 | -1 | 9.6* | -6 | 4
O=C(NCc1c(Cl)cccc1Oc1ccccc1)c1ccccc1 | 2 | -2 | 1 | 13 | x
Cc1c(OC(C)C(=O)NCC(O)c2ccccc2)ccc2c3c(c(=O)oc12)CCCC3 (stereo unspecified) | 3 | -1 | 10* | -20 | 2
CCOc1ccc(NC(=O)CCC(=O)NNC(=O)c2ccco2)cc1 | 2 | 0 | 9.2* | -3 | 3
CCCC(=O)Nc1nnc(S(=O)(=O)N(CC)c2ccc(OC)cc2)s1 | 0 | 1 | 4 | 17 | x
CCNC(=O)COC(=O)CCC(=O)c1ccc(F)cc1 | 1 | -2 | 1 | -23 | 1
c1ccc(-c2csc(=Nc3cccnc3)n2CC2CCCO2)cc1 (stereo unspecified) | 3 | -3 | 0 | 42 | x
CCCCCOc1ccc(C(C)(O)C(CN2CCOCC2)c2ccccc2)cc1 (stereo unspecified) | 13 | 3 | 14* | -9 | -1
CS(=O)(=O)N1CCC(C(=O)Nc2cc(Cl)cc(Cl)c2)CC1 | 0 | 0 | -4 | -2 | x
CCOC(=O)c1c(C)[nH]c(C(=O)COC(=O)c2cnc(C)cn2)c1C | -1 | 0 | 11* | -13 | 2
SMILES | NTR1 agonist | CRFR2-BP ag | V-ATPase pHluor | CRFBP-R2 block | VATPase regulator
NNC(=O)c1ccc(COCC(F)(F)F)cc1 | -1 | 0 | 9.1* | 5 | 5
CCC(C)C(=O)Nc1nnc(SCC(=O)Nc2ccc(F)cc2)s1 (stereo unspecified) | 2 | 0 | -1 | 13 | x
CC(=O)Nc1ccc(NC(=O)CCSCCc2ccccn2)cc1 | -1 | 1 | -3 | -9 | x
Cc1ccc(NC(=O)c2ncn(CCCNCC(C)c3ccccc3)n2)cc1C (stereo unspecified) | x | -4 | -1 | -6 | x
O=[N+]([O-])c1ccccc1Oc1ccc(S(=O)(=O)N2CCOCC2)cc1 | 0 | 5 | 5 | 16 | x
COc1cccc(NC(=S)NNC(=O)c2ccccc2OC(F)F)c1 | 0 | -1 | 9.4* | 12 | 9
CCOC(=O)COn1c(=O)c[n+]([O-])c2ccccc21 | 1 | -1 | 15* | -6 | -1
CCN1C(=O)C(CC(=O)Nc2ccc(OC)cc2)N(CCCN2CCN(c3ccc(F)cc3)CC2)C1=S (stereo unspecified) | 4 | 7 | 13* | -30 | 3
CCOc1ccc(NS(=O)(=O)c2ccc(-c3coc(C)n3)cc2)cc1 | 1 | 1 | 4 | -8 | x
Cc1cc(/C=C2/C(=N)N3C(=NC2=O)SN=C3S(C)(=O)=O)c(C)n1-c1ccc(F)cc1 | 0 | 3 | -6 | 25 | x
CCc1cc(-c2cnnn2Cc2ccc3ccccc3c2)ccc1-c1cn(CC(C)C)nn1 | x | 3 | 7.2* | 11 | 1
COC(=O)c1cc2occc2n1CC(=O)Nc1ccc(OC)c(OC)c1OC | 0 | 1 | 2 | 21 | x
O=c1c2ccccc2ncn1-c1ccc(Cl)cc1 | -1 | -2 | -4 | -1 | 4
O=C(CN(CC1CCCO1)C(=O)CNS(=O)(=O)c1ccc(Cl)cc1)NCCc1ccccc1 (stereo unspecified) | 0 | 5 | 23* | -14 | 0
CCOC(=O)C1CCN(C(=O)COC(=O)/C=C/c2ccccc2)CC1 | -1 | 0 | 9.4* | -1 | -5
O=S(=O)(c1cnccc1N1CCN(CCO)CC1)N1CCCCC1 | -1 | 3 | 2 | 4 | x
O=S1(=O)C=C(Sc2nnc(-c3ccccc3)o2)c2ccccc21 | -1 | 16 | 17* | -100 | 26*
Cc1ccc(S(=O)(=O)N2CCN(C(=O)Cn3nc(C)c([N+](=O)[O-])c3C)CC2)cc1 | -1 | 3 | 3 | 9 | x
CC(C)OP(=O)(OC(C)C)C(NC(=O)c1cccc([N+](=O)[O-])c1)C(N)=O (stereo unspecified) | -4 | -2 | 9 | 4 | 3
COc1ccc(N(C)C(=O)c2cn(C)c(=O)c3cc(OC)c(OC)cc23)cc1 | 1 | 0 | -5 | 2 | x
O=C(N/N=C/c1cccc([N+](=O)[O-])c1)c1ccc(CN2CCOCC2)cc1 | 1 | -1 | 14* | 9 | -6
COCCNC(=O)C(c1ccc(C)o1)N(Cc1ccc(OC)cc1)C(=O)Cn1nnc2ccccc21 (stereo unspecified) | -1 | 0 | -3 | -7 | x
O=C(O)c1cccc(N/N=C/c2sc(N3CCOCC3)nc2-c2ccccc2)c1 | 4 | -3 | 5 | -2 | x
COc1nc(Cl)cn(-c2ccc(Cl)cc2)c1=O | 1 | 0 | -3 | 10 | -1
COc1ccc(-c2cc(C(=O)NN)[nH]n2)cc1OC | 3 | 1 | -1 | -14 | x
O=C1N[C@H](C(=O)O)CS1 | 0 | x | x | x | x
O=C(NCCc1c[nH]c2ccccc12)C1CCC(=O)N(CCc2cccc(F)c2)C1 (stereo unspecified) | 0 | -2 | 11* | 8 | -2
Cc1ccc(NS(=O)(=O)c2cccc(C(=O)N3CCCCCCC3)c2)cc1 | 1 | -1 | 11* | -18 | -1
COc1cccc(N2C(=O)/C(=C\c3cccs3)NC2=S)c1 | 3 | 0 | 21* | 0 | -4
CC(C)(C)C(=O)Nc1ccc(S(=O)(=O)N2CCCC2)cc1 | 0 | 0 | 8.5* | 6 | 0
